Laboratory results: the supplement of paper PMC6555819

Assays:
Experiment in all cases: PBM binding z-score (relative to random genomic background probes); higher = stronger binding; sequences stand for … in GC…GCGATTGACAGCGTAGAATGAAGG
[1] = tested on: FXR:RXRa (NR concentration 270 nM, RXRa partner concentration 90 nM)
How it was run: (§1)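 Ligand-free nuclear receptor dimers were bound for 1 h to custom Agilent 4×180K protein-binding microarrays. Detection used antibodies against each partner (one per run). Binding z-scores rest on regression-normalized fluorescence, with random background probes as the reference.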

[2] = tested on: LXRa:RXRa (NR concentration 270 nM, RXRa partner concentration 90 nM)
How it was run: as §1

[3] = tested on: LXRa homodimer (NR concentration 270 nM)
How it was run: as §1

[4] = tested on: LXRb:RXRa (NR concentration 270 nM, RXRa partner concentration 90 nM)
How it was run: as §1

[5] = tested on: LXRb homodimer (NR concentration 270 nM)
How it was run: as §1

[6] = tested on: PPARg:RXRa (NR concentration 180 nM, RXRa partner concentration 90 nM)
How it was run: as §1

[7] = tested on: PPARg:RXRa 270nM:90nM, anti-RXR (NR concentration 270 nM, RXRa partner concentration 90 nM)
How it was run: as §1

[8] = tested on: PPARg:RXRa 30nM:10nM, anti-RXR (NR concentration 30 nM, RXRa partner concentration 10 nM)
How it was run: as §1

[9] = tested on: PPARg:RXRa 90nM:30nM, anti-RXR (NR concentration 90 nM, RXRa partner concentration 30 nM)
How it was run: as §1

[10] = tested on: PPARg:RXRa DBDmut IVT, anti-RXR (DBD mutation: RXRa K156A/R161A, NR concentration 270 nM, RXRa partner concentration 90 nM)
How it was run: as §1

[11] = tested on: PPARg:RXRa IVT, anti-PPARg (NR concentration 270 nM, RXRa partner concentration 90 nM)
How it was run: as §1

[12] = tested on: PPARg DBDmut:RXRa IVT, anti-PPARg (DBD mutation: PPARg1 K132A/R137A, NR concentration 270 nM, RXRa partner concentration 90 nM)
How it was run: as §1

[13] = tested on: PPARg DBDmut IVT, anti-PPARg (DBD mutation: PPARg1 K132A/R137A, NR concentration 270 nM)
How it was run: as §1

[14] = tested on: PPARg homodimer (NR concentration 180 nM)
How it was run: as §1

[15] = tested on: PXR:RXRa (NR concentration 270 nM, RXRa partner concentration 90 nM)
How it was run: as §1

[16] = tested on: PXR homodimer (NR concentration 270 nM)
How it was run: as §1

[17] = tested on: RARa:RXR (NR concentration 270 nM, RXRa partner concentration 90 nM)
How it was run: as §1

[18] = tested on: RARa homodimer (NR concentration 270 nM)
How it was run: as §1

[19] = tested on: RARb:RXRa (NR concentration 270 nM, RXRa partner concentration 90 nM)
How it was run: as §1

| Sequence | PBM binding z-score [1] | PBM binding z-score [2] | PBM binding z-score [3] | PBM binding z-score [4] | PBM binding z-score [5] | PBM binding z-score [6] | PBM binding z-score [7] | PBM binding z-score [8] | PBM binding z-score [9] | PBM binding z-score [10] | PBM binding z-score [11] | PBM binding z-score [12] | PBM binding z-score [13] | PBM binding z-score [14] | PBM binding z-score [15] | PBM binding z-score [16] | PBM binding z-score [17] | PBM binding z-score [18] | PBM binding z-score [19] |
| --- | --- | --- | --- | --- | --- | --- | --- | --- | --- | --- | --- | --- | --- | --- | --- | --- | --- | --- | --- |
| TGAATGAGGTTTAAGATCAGGGAACGTGGCGTCG | -0.267 | -0.0856 | -0.566 | -0.625 | -0.285 | 0.663 | 1.49 | 0.74 | 1.15 | -0.249 | 0.242 | 0.0033 | -0.732 | -0.165 | -0.2 | -0.311 | -0.216 | -0.194 | 0.0151 |
| CGAACTATGTCAAGGACAGTGAATCTCCGCACGC | 0.0723 | -0.232 | -0.234 | -0.456 | -0.269 | 0.856 | 0.74 | -0.213 | 0.259 | 3.57 | 2.11 | -0.346 | 0.361 | 0.224 | -0.112 | 0.37 | 0.29 | 0.0991 | 0.88 |
| CCTACTGGGCCAACAAGGTCATTGATGCCGATAA | 2.09 | 2.49 | 1.44 | 2.45 | -0.582 | 3.23 | 3.3 | 0.856 | 2.31 | 3.7 | 4.68 | -0.0965 | -0.198 | 2.24 | 3.92 | 3.62 | 3.64 | 0.0671 | 2.8 |
| TCAGATAGGTAAAGGTGAAAGTCGAACGATATGA | 0.962 | 1.49 | -0.219 | 1.3 | -0.401 | 2.56 | 3.99 | 4.4 | 4.3 | 2.81 | 2.22 | 0.559 | 0.38 | 1.31 | 0.975 | 0.0879 | 1.75 | 0.371 | 2.16 |
| CTCGAAAGGTGGTGCTCAGGTGAGTATACCAAAC | -0.352 | -0.533 | -0.489 | -0.329 | -0.573 | -0.375 | -0.0981 | -0.462 | -0.126 | -0.605 | 0.359 | -0.543 | -0.314 | 0.0565 | -0.599 | -0.22 | 0.343 | -0.47 | 0.237 |
| CCTAGTAGGTTATGGGGCATTCAGGCAACGGTGA | 0.561 | 0.515 | -0.0293 | 0.689 | -0.176 | 5.47 | 5.67 | 4.4 | 6.07 | 4.52 | 5.34 | 0.403 | -0.728 | 1.28 | 0.0613 | 0.02 | 0.431 | 0.456 | 1.13 |
| GCTAGTTGGTCAGTAAATGGTCACACACCGGTCG | 0.041 | -0.126 | -0.00637 | -0.244 | -0.204 | 0.366 | -0.00235 | -0.52 | -0.282 | 0.302 | 0.493 | 0.157 | 0.192 | 0.621 | -0.0876 | -0.353 | 0.368 | 0.255 | 1.2 |
| TATACAGGGTCTAAGGCCAGAGTACGAATGTCGA | 0.41 | 0.239 | 0.14 | 0.157 | 0.936 | 1.09 | 1.86 | 0.951 | 1.51 | -0.0368 | 0.912 | 0.973 | 0.725 | 0.023 | -0.0788 | 0.0324 | -0.102 | 0.373 | 0.935 |
| CAAACTAGGTCACCGGAAGGTCATAGTCCGCATG | 6.02 | 5.59 | 4.48 | 4.88 | 0.927 | 9.71 | 7.81 | 6.11 | 7.67 | 8.59 | 9.21 | 4.3 | 3.06 | 4.74 | 5.48 | 1.67 | 6.36 | 1.54 | 5.66 |
| CCTACTGGGCCATTGAGAGGTCATTGATCATATG | 1.94 | 3.79 | 6.21 | 3.34 | 0.0421 | 1.83 | 2.82 | 0.314 | 1.68 | 4.21 | 3.95 | -0.492 | 0.0836 | 2.14 | 4.37 | 2.03 | 4.26 | 0.245 | 2.82 |
| CCTGCTAGGTCAATGGTCAGCTAAAGCAGCTCGC | 3.01 | 2.21 | -0.22 | 1.4 | -0.359 | 4.36 | 5.49 | 3.2 | 5.15 | 4.63 | 4.19 | -1.03 | -1.12 | 0.944 | 0.92 | -0.545 | 1.82 | -0.551 | 3.73 |
| AGAATGAGGTTACACGTAGATCAGGGAAGAAAGT | 2.62 | 1.97 | -0.126 | 1.74 | -0.022 | 2.84 | 2.76 | 0.95 | 1.91 | 4.19 | 3.53 | 1.09 | 0.468 | 1.27 | 1.36 | -0.00272 | 1.84 | 0.499 | 2.07 |
| ACTAGTTGGTCAGCTGAGGTCACACTCAATTCGG | 3.79 | 3.19 | 2.29 | 3.64 | 0.527 | 1.23 | 1.94 | 0.159 | 1.26 | 1.55 | 2.58 | 0.716 | -0.0108 | 1.84 | 5.39 | 1.85 | 4.51 | 0.596 | 3.54 |
| CCCGCTAGGTCATGGTCAGCTAATCTACAGTATG | 3.68 | 2.72 | 0.611 | 2 | -0.348 | 2.43 | 2.82 | 0.967 | 1.94 | 3.87 | 3.52 | -0.299 | -0.741 | 1.77 | 1.49 | -0.038 | 2.33 | 0.196 | 3.83 |
| TCTCGGAGGACACGAAAGGTCTGAGCTCGACATC | 0.119 | -0.119 | -0.569 | -0.279 | -0.889 | 0.108 | 1.01 | 1.92 | 1.49 | 1.62 | -0.101 | -0.378 | -0.264 | 0.204 | -0.0379 | -0.678 | 0.227 | -0.321 | 1.7 |
